The values that follow come from PubChem BioAssay.

Active and inactive are the calls of the source. Unless noted, no stated cut-off is given here; in the data, active means inhibition above about 30%; inactive means the rest.

A short description of one test: yeast transport mutant growth inhibition pilot in 384-well plates, post-Golgi transport modulator project (AID 636; in the data active means inhibition above about 31%). The following applies: absorbance 615 nm, about 18 h, hits give high values.
For `Cc1cccc(C)c1NC(=O)CC(NCc1ccco1)C(=O)O` (configuration not stated), the inhibition (as a rule, the relative decrease from the control value, in per cent) was -7.7% (inactive). On to `Cc1noc(NS(=O)(=O)c2ccc(N3C(=O)c4ccccc4C3=O)cc2)c1C`, for which the inhibition was -3.47% (inactive).

With `O=C(NC(C(=O)c1ccccc1)n1ccc(=O)[nH]c1=O)c1ccccc1` (configuration not stated), the inhibition is -0.93% (inactive).

As for `CCc1nnc(NC(=O)NCN2C(=O)C3C4C=CC(C4)C3C2=O)s1` (configuration not stated), the inhibition is -6.44% (inactive).

As for `Cc1cc(C)c(C)c(S(=O)(=O)Nc2ccc(O)cc2)c1C`, the inhibition is -4.4% (inactive). As to `COc1cccc(C(c2nnnn2CCc2ccccc2)N2CCN(c3ccccc3)CC2)c1OC` (configuration not stated), the inhibition is 13.1% (inactive). On the same count and under the same terms, for `O=C(CSc1nc(-c2ccccc2)cs1)NCc1ccco1` the value was -6.08% (inactive). As to `Cc1cccc2cc(CN(CCCO)C(=O)Nc3ccc(Cl)cc3)c(=O)[nH]c12`, the inhibition is -5.32% (inactive).

For `O=C(O)c1oc2ccccc2c1-n1cccc1`, the inhibition was -4.8% (inactive). On to `O=C1CCc2cc(S(=O)(=O)N3CCC(C(=O)Nc4nccs4)CC3)ccc2N1`, for which the inhibition is -1.67% (inactive). On the same count and under the same terms, as for `CC(=O)N1C(=O)C2(C(C#N)=C(N)Oc3cc(C)oc(=O)c32)c2ccccc21` (configuration not stated), the figure is 1.84% (inactive); as for `CCOc1ccc(C(=O)N2CCN(c3ccccc3)CC2)cc1OCC`, 2.47% (inactive). Same read-out and setting: for `O=C(Cn1cnc2c(nnn2Cc2ccccc2)c1=O)c1ccc(Cl)cc1` the value was -3.46% (inactive); for `CCCNS(=O)(=O)c1ccc(OCC(=O)NCc2ccc3c(c2)OCO3)cc1`, -6.05% (inactive); for `COCCN(C(=O)CCC(=O)Nc1ccccn1)C(C(=O)NC1CCCC1)c1ccc(OC)cc1` (configuration not stated), 2.57% (inactive). As to `Cn1c(=O)n(CC(=O)OCc2ccccc2)c(=O)c2c1nc1n2CCCN1C1CCCCC1`, the inhibition is -6.35% (inactive). As to `CCOc1ccc(-c2nnn(CCC(=O)O)n2)cc1OC`, the inhibition was -4.93% (inactive).

Another test is described as follows: growth suppression of yeast trafficking mutant, preliminary HTS, modulators of trafficking downstream of Golgi apparatus project, 1536-format plate, OD 615 nm (AID 637). The following applies: yeast transport mutant growth, absorbance 615 nm, 18 h; hits give high values.
As for `CC1=C(C(=O)OCCOC(C)C)C(c2cc3c(cc2Br)OCO3)C2=C(CCCC2=O)N1` (configuration not stated), the inhibition was 6.07% (inactive). The same measure, in the same setting: as for `O=C(NCC(c1cccnc1)N1CCN(c2ccccc2)CC1)c1ccc2c(c1)OCO2` (configuration not stated), the figure is 12.9% (inactive). With `CCOC(=O)C(NC(C)=O)(NS(=O)(=O)c1ccccc1)C(F)(F)F` (configuration not stated), the inhibition was 1.59% (inactive). For `CC(C)(C)Nc1nc(NC(C)(C)C)nc(-n2ccnc2)n1`, the inhibition was 10.8% (inactive).

Turning to `Cc1nc2c3cnn(-c4ccccc4)c3ncn2n1`, the inhibition is 1.64% (inactive). On the same count and under the same terms, as for `CCOC(=O)C1CCN(c2c(Nc3ccc4c(c3)OCCO4)c(=O)c2=O)CC1`, the figure is 3.17% (inactive); as for `Cc1ccc(SCc2[nH]nc3c2C(c2ccc(C)o2)C(C#N)=C(N)O3)cc1` (configuration not stated), 2.06% (inactive). Consider `CCOC(=O)N1CCN(C(=O)CCc2ccc(S(=O)(=O)NCCc3ccccc3)cc2)CC1`, for which the inhibition is -4% (inactive). On the same count and under the same terms, for `O=C(CSc1nnnn1-c1ccc(Cl)cc1)NC(=O)Nc1ccc2c(c1)OCCO2` the value was 3.02% (inactive); for `CCCCn1c(CN2CCN(c3cccc(Cl)c3)CC2)nc2c1c(=O)n(C)c(=O)n2C`, 6.07% (inactive); for `COc1ccc(Cn2c(CCCO)nc3ccccc32)cc1OC`, -3.17% (inactive). Still for that read-out and setting: for `CC1(C)NC(=O)N(CC(O)CN(Cc2ccccc2)Cc2ccccc2)C1=O` (configuration not stated) the value was -10.2% (inactive); for `Cc1cc(C)n(C(=O)CNC(=O)C2COc3ccccc3O2)n1` (configuration not stated), -1.59% (inactive); for `CCOC(=O)c1ccc2[nH]c(C)c(CN3CCN(C)CC3)c(=O)c2c1`, 2.79% (inactive). The same measure, in the same setting: for `Cc1cc(=O)n(C)c(=O)n1CCCNc1ccccc1` the value was -5% (inactive); for `S=c1[nH]nc(-c2cccc(Br)c2)o1`, -8.83% (inactive); for `Cc1ccc(S(=O)(=O)N2CCN(CCO)CC2)cc1-c1nnc2c3ccccc3c(C)nn12`, -2.79% (inactive). Regarding `CC1=C(C(=O)Nc2ccccc2)C(c2ccco2)C(C#N)=C(SCC(=O)Nc2cccc(C)c2C)N1` (configuration not stated), the inhibition was -3.97% (inactive). The same measure, in the same setting: for `CCOC(=O)c1cc(CC)sc1NC(=O)CCC(=O)O` the value was 0.32% (inactive); for `O=C(NCC(c1cccnc1)N1CCOCC1)c1cccs1` (configuration not stated), 11.2% (inactive). On the same count and under the same terms, as for `O=c1cc(-c2ccccc2)[nH]c2nc3ccccc3n12`, the figure is -2.73% (inactive); as for `O=C(c1ccccc1-c1ccccc1)N1CCN(c2ccccn2)CC1`, -4.75% (inactive). Same read-out and setting: for `CCc1ccccc1NC(=O)CSc1nc2n[nH]c(C)c2c(=N)n1-c1ccc(OC)cc1` the value was 6.51% (inactive); for `Cc1cccc(C)c1NC(=O)CC(NCc1ccco1)C(=O)O` (configuration not stated), -2.67% (inactive). For the molecule `Cc1noc(NS(=O)(=O)c2ccc(N3C(=O)c4ccccc4C3=O)cc2)c1C`, the inhibition is 2.58% (inactive). With `O=C(NC(C(=O)c1ccccc1)n1ccc(=O)[nH]c1=O)c1ccccc1` (configuration not stated), the inhibition is 23.1% (inactive). As for `CCc1nnc(NC(=O)NCN2C(=O)C3C4C=CC(C4)C3C2=O)s1` (configuration not stated), the inhibition is -5.24% (inactive). On to `Cc1cc(C)c(C)c(S(=O)(=O)Nc2ccc(O)cc2)c1C`, for which the inhibition is -1.61% (inactive). Take `COc1cccc(C(c2nnnn2CCc2ccccc2)N2CCN(c3ccccc3)CC2)c1OC` (configuration not stated): the inhibition was -1.13% (inactive). The same measure, in the same setting: for `O=C(CSc1nc(-c2ccccc2)cs1)NCc1ccco1` the value was -9.18% (inactive); for `Cc1cccc2cc(CN(CCCO)C(=O)Nc3ccc(Cl)cc3)c(=O)[nH]c12`, -1.43% (inactive). The same measure, in the same setting: as for `O=C(O)c1oc2ccccc2c1-n1cccc1`, the figure is 0.16% (inactive); as for `O=C1CCc2cc(S(=O)(=O)N3CCC(C(=O)Nc4nccs4)CC3)ccc2N1`, -1.17% (inactive). Same read-out and setting: as for `CC(=O)N1C(=O)C2(C(C#N)=C(N)Oc3cc(C)oc(=O)c32)c2ccccc21` (configuration not stated), the figure is -2.91% (inactive). For the molecule `CCOc1ccc(C(=O)N2CCN(c3ccccc3)CC2)cc1OCC`, the inhibition is 9.51% (inactive).

`O=C(Cn1cnc2c(nnn2Cc2ccccc2)c1=O)c1ccc(Cl)cc1`: the inhibition was -0.17% (inactive). Still for that read-out and setting: for `CCCNS(=O)(=O)c1ccc(OCC(=O)NCc2ccc3c(c2)OCO3)cc1` the value was 11% (inactive); for `COCCN(C(=O)CCC(=O)Nc1ccccn1)C(C(=O)NC1CCCC1)c1ccc(OC)cc1` (configuration not stated), -0.49% (inactive); for `Cn1c(=O)n(CC(=O)OCc2ccccc2)c(=O)c2c1nc1n2CCCN1C1CCCCC1`, -0.16% (inactive). Turning to `CCOc1ccc(-c2nnn(CCC(=O)O)n2)cc1OC`, the inhibition is -0.16% (inactive).
